Measured values from PubChem BioAssay (NCI).
Values joined by “and” are separate entries in the source; they are usually repeats but may differ in a detail not shown here. Identical values can stand only once. The panel holds about 79,000 compounds, 15% with a hit somewhere; the sample as a whole holds those more often. Some structures have more than one record in an assay (separate samples or runs), and their calls can disagree. Active and inactive are the calls of the source. Rule as the data show it: active = growth inhibition above about 70%; inactive = the rest.

Tests used:
[1] = NCI Yeast Anticancer Drug Screen. Data for the rad50 strain (AID 155);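 also: 0% = growth of vehicle-only cultures of the same strain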; details: S. cerevisiae rad50 strain growth inhibition, stronger effect = higher value
Method in brief: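 Compounds were tested on a yeast strain with an engineered DNA damage repair alteration; the reported value is growth inhibition normalised to vehicle treatment.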

[2] = NCI Yeast Anticancer Drug Screen. Data for the mec2-1 strain (AID 157); details: S. cerevisiae mec2-1 strain, stronger effect = higher value
Method in brief: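 Strain: mec2-1 (DNA repair/cell cycle alteration). Compound exposure, then growth measured; inhibition expressed relative to vehicle.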

[3] = NCI Yeast Anticancer Drug Screen. Data for the sgs1 mgt1 strain (AID 161);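 also: 0% = growth of cultures given vehicle only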; details: S. cerevisiae sgs1 mgt1 strain, stronger effect = higher value
Method in brief: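 Test agents were incubated with a DNA-repair-mutant yeast strain. Growth was then read and compared against vehicle-treated controls.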

[4] = NCI Yeast Anticancer Drug Screen. Data for the cln2 rad14 strain (AID 165);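 also: 0% = growth equal to vehicle treated cultures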; details: S. cerevisiae cln2 rad14 strain, stronger effect = higher value
Method in brief: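 Compounds are applied to the cln2 rad14 yeast strain, and growth is then compared with that of vehicle-treated cultures to give inhibition.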

[5] = NCI Yeast Anticancer Drug Screen. Data for the bub3 strain (AID 167); details: S. cerevisiae bub3 mutant strain, stronger effect = higher value
Method in brief: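 Growth of a checkpoint-deficient yeast mutant is measured after compound exposure. Values represent inhibition relative to vehicle.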

[6] = NCI Yeast Anticancer Drug Screen. Data for the mlh1 rad18 strain (AID 175); details: S. cerevisiae mlh1 rad18 strain growth inhibition, stronger effect = higher value
Method in brief: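 Read-out is yeast growth inhibition, calculated against vehicle-only controls. The compound was applied to a strain engineered with DNA damage repair alterations.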

[7] = at 5.0 µM (retest, dose inferred, filed as 0.5)
[8] = at 50.0 µM (retest, dose inferred, filed as 5.0)

| SMILES | growth inhibition [1, 7] | growth inhibition [1, 8] | growth inhibition [2, 7] | growth inhibition [2, 8] | growth inhibition [3, 7] | growth inhibition [3, 8] | growth inhibition ([3]; at 50.0 µM) | growth inhibition [4, 7] | growth inhibition [4, 8] | growth inhibition [5, 7] | growth inhibition [5, 8] | growth inhibition ([5]; at 50.0 µM) | growth inhibition [6, 7] | growth inhibition [6, 8] | growth inhibition ([6]; at 50.0 µM) | growth inhibition ([1]; at 50.0 µM) | growth inhibition ([4]; at 50.0 µM) | growth inhibition ([2]; at 50.0 µM) |
| --- | --- | --- | --- | --- | --- | --- | --- | --- | --- | --- | --- | --- | --- | --- | --- | --- | --- | --- |
| C[C@H]1CCC/C=C/[C@@H]2C[C@H](O)C[C@H]2[C@H](O)/C=C/C(=O)O1 | 5% (inactive) and 15% (inactive) | 98% (active) and 99% (active) | 10% (inactive) and 26% (inactive) | 99% (active) and 100% (active) | 13% (inactive) and 21% (inactive) | 99% (active) | 90.3% (active) and 5.45% (inactive) and 90.8% (active) | 7% (inactive) and 27% (inactive) | 99% (active) | 4% (inactive) and 31% (inactive) | 97% (active) and 98% (active) | 90.8% (active) and 1.65% (inactive) and 90.9% (active) | 17% (inactive) and 42% (inactive) | 99% (active) | 90.8% (active) and 13.7% (inactive) and 39% (inactive) |  |  |  |
| CC(Cc1ccccc1)N(C)Cc1ccc(-c2ccccc2)o1 (stereo not given) | 27% (inactive) | 91% (active) |  |  | 14% (inactive) | 94% (active) | 63.6% (inactive) | 16% (inactive) | 88% (active) | 6% (inactive) | 96% (active) | 20.6% (inactive) | 12% (inactive) | 91% (active) | 81.3% (active) | 31.2% (inactive) | 14.6% (inactive) |  |
| COc1ccc2c(c1O)C13CCN(C)C(C2)C12C=CC(=O)C3c1c(O)ccc(O)c12 (stereo not given) |  |  | 13% (inactive) | 66% (inactive) | 17% (inactive) | 77% (active) | 89.3% (active) | -2% (inactive) | 41% (inactive) | -8% (inactive) | 55% (inactive) | 48.7% (inactive) | 17% (inactive) | 88% (active) | 84.5% (active) |  | 72.5% (active) | 66.5% (inactive) |
| O=[N+]([O-])c1c(Cl)sc(Cl)c1[N+](=O)[O-] | 99% (active) | 99% (active) | 100% (active) | 100% (active) |  |  |  | 99% (active) | 99% (active) | 100% (active) | 100% (active) | 99.7% (active) | 99% (active) | 99% (active) | 99.7% (active) | 99.7% (active) | 99.8% (active) | 99.7% (active) |
| O=C(C1C(c2ccccc2)N1C(c1ccccc1)c1ccccc1)C1C(c2ccccc2)N1C(c1ccccc1)c1ccccc1 (stereo not given) | -3% (inactive) | 50% (inactive) | 23% (inactive) | 42% (inactive) | -3% (inactive) | 77% (active) | 58% (inactive) |  |  | -14% (inactive) | 56% (inactive) | 63.9% (inactive) | 7% (inactive) | 80% (active) | 90.2% (active) | 72.7% (active) |  | 54% (inactive) |
| C=CO/C(C)=C(\[Se]c1ccccc1)C(C)=O | 4% (inactive) | 89% (active) |  |  | 7% (inactive) | 89% (active) | 91.8% (active) | -10% (inactive) | 38% (inactive) | -8% (inactive) | 65% (inactive) | 75% (active) | 6% (inactive) | 91% (active) | 91% (active) | 93.4% (active) | 57% (inactive) |  |
| OC1CCCC[CH]1[Hg][Cl] (stereo not given) | 99% (active) | 99% (active) | 100% (active) | 100% (active) |  |  |  | 99% (active) | 99% (active) | 100% (active) | 100% (active) | 99.3% (active) | 100% (active) | 100% (active) | 99.5% (active) | 99.3% (active) | 99.3% (active) | 99.7% (active) |
| CC(=O)[O][Hg][c]1ccccc1N | 36% (inactive) | 60% (inactive) | 36% (inactive) | 64% (inactive) | 99% (active) | 99% (active) | 93.7% (active) |  |  | 99% (active) | 98% (active) | 92.1% (active) | 22% (inactive) | 35% (inactive) | 91.7% (active) | 91.6% (active) |  | 93.8% (active) |
